The results in this text go back to PubChem BioAssay (EPA / NIEHS).

Activity calls are given as the source filed them. How the source made its calls: active means hit-call score of the fitted dose curve at least 0.9, where 1 is the maximum; inactive means score below 0.9.

Experiment [1] can be described thus: BSK_LPS_PGE2: BioMAP Diversity Plus: LPS Assay for Prostaglandin E2 (PGE2) Biomarker Activity (AID 2283082).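 On AC50: secreted prostaglandin E2 measured by ELISA in LPS-stimulated co-culture.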 Particulars: primary human HUVEC with PBMC; actives raise or lower the signal. An outline of the steps:
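PGE2 release measured by ELISA in an LPS-activated co-culture of human umbilical vein endothelial cells and peripheral blood mononuclear cells, read at 24 h post-dosing. DMSO served as baseline for bidirectional curve fitting.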

Read-out in experiment [2]: Macrophage colony-stimulating factor (MCSF), CSF1 (gene 1435)
The experiment can be described thus: BSK_LPS_MCSF: BioMAP Diversity Plus: LPS Assay for Macrophage colony-stimulating factor (MCSF) Biomarker Activity (AID 2283083). As to conditions: primary human HUVEC with PBMC; actives raise or lower the signal. An outline of the steps: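 Compound is added to a human vascular primary co-culture of umbilical vein endothelium and blood mononuclear cells. After 24 h, M-CSF is quantified by ELISA. Signal changes are fitted in both directions against DMSO.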

Read-out in experiment [3]: Tissue Factor, F3 (gene 2152)
The experiment can be described thus: BSK_LPS_TissueFactor: BioMAP Diversity Plus: LPS Assay for Tissue Factor Biomarker Activity (AID 2283084). Particulars: primary human HUVEC with PBMC; actives raise or lower the signal. The method, boiled down: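 In this co-culture system of umbilical vein endothelium with PBMC, stimulated with LPS, cell-surface CD142 is detected by ELISA at 24 h. Endpoint values derive from bidirectional fitting, DMSO serving as baseline.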

Read-out in experiment [4]: Tumor necrosis factor (Homo sapiens) (UniProt P01375)
Put plainly: BSK_LPS_TNFa: BioMAP Diversity Plus: LPS Assay for Tumour Necrosis Factor alpha (TNFa) Biomarker Activity (AID 2283085). Particulars: primary human HUVEC with PBMC; actives raise or lower the signal. An outline of the steps:
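TNFa was quantified by ELISA in LPS-activated co-cultures of human endothelial cells and PBMC, 24 h post-dosing. Both increases and decreases versus DMSO were fitted.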

Read-out in experiment [5]: Vascular cell adhesion molecule 1 (VCAM1), VCAM1 (gene 7412)
Put plainly: BSK_LPS_VCAM1: BioMAP Diversity Plus: LPS Assay for Vascular cell adhesion molecule 1 (VCAM1) Biomarker Activity (AID 2283086). As to conditions: primary human HUVEC with PBMC; actives raise or lower the signal. An outline of the steps: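 VCAM-1 quantified by ELISA in an LPS-activated co-culture of human endothelial cells and peripheral blood mononuclear cells, read 24 h post-treatment. Fitted in both directions versus DMSO; parallel SRB staining flags overt cytotoxicity.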

Read-out in a further experiment: CD38, CD38 (gene 952)
The experiment can be described thus: BSK_SAg_CD38: BioMAP Diversity Plus: SAg Assay for CD38 Biomarker Activity (AID 2283087). As to conditions: primary human HUVEC with PBMC; actives raise or lower the signal. The method, boiled down: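 CD38 quantified by ELISA (fluorescence) in a superantigen-activated endothelial cell–PBMC co-culture at 24 h post-dose. Activity fitted in both directions relative to DMSO; parallel SRB and Alamar Blue cytotoxicity read-outs.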

Read-out in the next experiment: CD40, CD40 (gene 958)
Put plainly: BSK_SAg_CD40: BioMAP Diversity Plus: SAg Assay for CD40 Biomarker Activity (AID 2283088). Particulars: primary human HUVEC with PBMC; actives raise or lower the signal. An outline of the steps: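 Fluorescence ELISA read-out of CD40 from umbilical vein endothelium plus peripheral blood mononuclear cells, sampled 24 h after dosing. Values come from bidirectional curve fitting with DMSO as baseline.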

Read-out in the next experiment: CD69, CD69 (gene 969)
The experiment can be described thus: BSK_SAg_CD69: BioMAP Diversity Plus: SAg Assay for CD69 Biomarker Activity (AID 2283089). Particulars: primary human HUVEC with PBMC; actives raise or lower the signal. An outline of the steps:
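ELISA, fluorescence read-out: CD69 on human umbilical vein endothelial cell + PBMC co-culture, 24 h post-dosing. Gain or loss of signal fitted bidirectionally against DMSO baseline.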

Read-out in experiment [6]: Monocyte Chemoattractant Protein-1 (MCP1), CCL2 (gene 6347)
Put plainly: BSK_SAg_MCP1: BioMAP Diversity Plus: SAg Assay for Monocyte Chemoattractant Protein-1 (MCP1) Biomarker Activity (AID 2283090). As to conditions: primary human HUVEC with PBMC; actives raise or lower the signal. The method, boiled down:
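Values derive from bidirectional fitting of ELISA-measured MCP1 against DMSO controls. Readings were taken 24 h after dosing human vascular endothelial cells co-cultured with peripheral blood mononuclear cells under superantigen stimulation.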

Read-out in experiment [7]: E-selectin (Homo sapiens) (UniProt P16581)
The experiment can be described thus: BSK_SAg_Eselectin: BioMAP Diversity Plus: SAg Assay for Eselectin Biomarker Activity (AID 2283091). As to conditions: primary human HUVEC with PBMC; actives raise or lower the signal. The method, boiled down: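 Primary human endothelial cells and peripheral blood mononuclear cells were co-cultured and exposed to chemical for 24 hours. E-selectin levels were then quantified by ELISA, with bidirectional curve fitting normalised to DMSO controls.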

Read-out in experiment [8]: Monokine induced gamma interferon (MIG), CXCL9 (gene 4283)
The experiment can be described thus: BSK_SAg_MIG: BioMAP Diversity Plus: SAg Assay for Monokine induced gamma interferon (MIG) Biomarker Activity (AID 2283092). Particulars: primary human HUVEC with PBMC; actives raise or lower the signal. The method, boiled down: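 ELISA readout of MIG/CXCL9; primary human umbilical vein endothelial cells co-cultured with peripheral blood mononuclear cells; 24 h post-dose; gain/loss fit vs DMSO baseline.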

Experiment [9] can be described thus: BSK_SAg_PBMCCytotoxicity: PBMC Cytotoxicity Assessment in the BioMAP Diversity Plus: SAg Assay (AID 2283093).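 Further: fitted both ways against DMSO so a hit may be loss or gain of signal.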 Particulars: primary human HUVEC with PBMC. An outline of the steps: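 PBMC viability by Alamar Blue reduction, fluorescence read at 546/580 nm after 6 h dye exposure. Cells were dosed 1 h before SEB plus TSST-1 activation (20 ng/mL final each), then held 90 h; endothelial/PBMC human co-culture.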

Read-out in experiment [10]: Interleukin-8 (IL8), CXCL8 (gene 3576)
Put plainly: BSK_SAg_IL8: BioMAP Diversity Plus: SAg Assay for Interleukin-8 (IL8) Biomarker Activity (AID 2283094). As to conditions: primary human HUVEC with PBMC; actives raise or lower the signal. The method, boiled down:
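ELISA readout of IL-8 from a superantigen-activated endothelial/PBMC primary human co-culture, taken 24 h post-dosing and fitted in both directions against DMSO; parallel SRB total-protein staining flags overt cytotoxicity.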

Experiment [11] can be described thus: BSK_SAg_Proliferation: Cell Proliferation Assessment in the BioMAP Diversity Plus: SAg Assay (AID 2283095).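 Further: relative cell number as total protein by SRB absorbance in sub-confluent culture.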 As to conditions: primary human HUVEC with PBMC. The method, boiled down: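 Relative cell number in the endothelial cell/PBMC co-culture was quantified at 96 h by SRB staining (0.1% SRB, 10% TCA fixation, read at 560 nm). Curves were fitted in both directions relative to DMSO baseline.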

Experiment [12] can be described thus: BSK_SAg_SRB: Viability Assessment in the BioMAP Diversity Plus: SAg Assay (AID 2283096).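 Further: cells read one day after compound addition; hits may be either gain or loss of signal compared with DMSO.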 Particulars: primary human HUVEC with PBMC. The method, boiled down:
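Compounds were added to a human vascular co-culture of umbilical vein endothelium and PBMC. After 24 h, parallel cultures were fixed with 10% TCA, stained with 0.1% sulforhodamine B and read at 560 nm. Gain or loss of signal was fitted relative to DMSO.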

Chain of Tumor necrosis factor (Homo sapiens) (P01375 whole entry, looked up): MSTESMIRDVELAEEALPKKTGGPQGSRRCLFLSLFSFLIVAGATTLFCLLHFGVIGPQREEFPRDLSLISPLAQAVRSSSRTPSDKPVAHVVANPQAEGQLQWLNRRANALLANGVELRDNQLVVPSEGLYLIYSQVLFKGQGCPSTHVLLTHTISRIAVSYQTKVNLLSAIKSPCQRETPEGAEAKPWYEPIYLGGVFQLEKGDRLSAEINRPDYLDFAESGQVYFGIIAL
Chain of E-selectin (Homo sapiens) (P16581 whole entry, looked up): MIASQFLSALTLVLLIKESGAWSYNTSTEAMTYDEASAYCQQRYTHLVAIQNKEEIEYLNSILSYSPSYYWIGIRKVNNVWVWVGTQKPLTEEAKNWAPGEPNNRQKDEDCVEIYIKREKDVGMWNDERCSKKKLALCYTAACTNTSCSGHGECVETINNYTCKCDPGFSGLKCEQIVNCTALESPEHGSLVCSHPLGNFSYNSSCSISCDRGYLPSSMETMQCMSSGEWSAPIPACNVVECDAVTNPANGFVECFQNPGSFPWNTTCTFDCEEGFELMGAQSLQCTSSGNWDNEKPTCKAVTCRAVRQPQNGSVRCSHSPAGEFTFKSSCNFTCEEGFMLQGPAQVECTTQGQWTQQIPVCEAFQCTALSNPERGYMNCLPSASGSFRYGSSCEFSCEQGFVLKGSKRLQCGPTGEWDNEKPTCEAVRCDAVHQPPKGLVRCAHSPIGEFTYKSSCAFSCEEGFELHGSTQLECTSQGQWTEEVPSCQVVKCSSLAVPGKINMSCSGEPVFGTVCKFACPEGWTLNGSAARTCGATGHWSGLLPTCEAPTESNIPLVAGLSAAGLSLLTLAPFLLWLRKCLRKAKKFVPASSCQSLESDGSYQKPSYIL

On to `N#CC(Br)Br`, for which the outcome in [1] was “inactive”; in [2], “inactive”; in experiment [3], “inactive”; in experiment [4], “inactive”; in [5] it was “inactive”; with CD38, CD38 (gene 952) it was “inactive”. Moreover, the outcome with CD40, CD40 (gene 958) was “inactive”; in the experiment with CD69, CD69 (gene 969), “inactive”; in experiment [6], “inactive”; in experiment [7] it was “inactive”; in [8], “inactive”; in [9] it was “inactive”. The outcome in experiment [10], in experiment [11] and in [12] was inactive.
As for `CCCSC(=O)N(CCC)CCC`, the outcome in experiment [1] is “inactive”; in experiment [2], “inactive”; in experiment [3] it was “inactive”; in [4], “inactive”; in experiment [5] it was “inactive”; in the experiment with CD38, CD38 (gene 952) it was “inactive”. In addition, the outcome is “inactive” with CD40, CD40 (gene 958); “inactive” with CD69, CD69 (gene 969); “inactive” in [6]; “inactive” in experiment [7]; “inactive” in [8]; “inactive” in experiment [9]. Also, the outcome in experiment [10], in experiment [11] and in experiment [12] was inactive.
As to `c1ccc2c(c1)oc1ccccc12`, the outcome in experiment [1] was “inactive”; in experiment [2], “inactive”; in [3], “inactive”; in [4] it was “inactive”; in experiment [5] it was “inactive”; with CD38, CD38 (gene 952), “inactive”. Further, the outcome with CD40, CD40 (gene 958) was “inactive”; with CD69, CD69 (gene 969), “inactive”; in experiment [6], “inactive”; in experiment [7], “inactive”; in experiment [8], “inactive”; in experiment [9], “inactive”. The result in experiment [10], in experiment [11] and in experiment [12] was inactive.
Consider `CCN(CC)N=O`, for which the outcome was “inactive” in [1]; “inactive” in [2]; “inactive” in experiment [3]; “inactive” in [4]; “inactive” in experiment [5]; “inactive” with CD38, CD38 (gene 952). Further, the outcome with CD40, CD40 (gene 958) is “inactive”; with CD69, CD69 (gene 969), “inactive”; in experiment [6], “inactive”; in experiment [7], “inactive”; in [8], “inactive”; in experiment [9], “inactive”. The result in experiment [10], in experiment [11] and in [12] was inactive.
As usually defined, the AC50 is the concentration giving half of the maximal activity seen. Turning to `COC(=O)Nc1nc2ccccc2[nH]1`, the outcome in experiment [1] was “inactive”; in experiment [3], “inactive”; in experiment [4], “inactive”; in the experiment with CD38, CD38 (gene 952), “inactive”; with CD40, CD40 (gene 958) it was “inactive”; in the experiment with CD69, CD69 (gene 969), “inactive”. In addition, the outcome in [6], in experiment [7], in experiment [8], in experiment [9] and in experiment [10] was inactive. Also, the concentration at half-maximal activity (AC50) in experiment [2] is 7.04 µM (active); in experiment [5], 11.3 µM (active); in experiment [11], 11.2 µM (active); in [12] it was 9.84 µM (active).
Consider `Cc1ccc(N)c(N)c1`, for which the AC50 in experiment [1] is 20 µM (active); in experiment [2] it was 11.5 µM (active); in [5], 9.77 µM (active); with CD40, CD40 (gene 958), 7.11 µM (active); in experiment [7] it was 4.36 µM (active). The outcome in experiment [3] is “inactive”; in experiment [4], “inactive”; in the experiment with CD38, CD38 (gene 952), “inactive”; with CD69, CD69 (gene 969), “inactive”; in experiment [6], “inactive”; in experiment [8] it was “inactive”. Further, the outcome in experiment [9], in experiment [10], in experiment [11] and in experiment [12] was inactive.
On to `Clc1ccc(Cl)c(Cl)c1`, for which the outcome is “inactive” in experiment [1]; “inactive” in experiment [2]; “inactive” in experiment [3]; “inactive” in experiment [4]; “inactive” in experiment [5]; “inactive” in the experiment with CD38, CD38 (gene 952). Besides, the outcome is “inactive” in the experiment with CD40, CD40 (gene 958); “inactive” with CD69, CD69 (gene 969); “inactive” in experiment [6]; “inactive” in [7]; “inactive” in experiment [8]; “inactive” in experiment [9]. The result in [10], in experiment [11] and in [12] was inactive.
With `CCC12COCN1COC2`, the outcome was “inactive” in experiment [1]; “inactive” in [2]; “inactive” in [3]; “inactive” in [4]; “inactive” in experiment [5]; “inactive” with CD38, CD38 (gene 952). In addition, the outcome was “inactive” with CD40, CD40 (gene 958); “inactive” with CD69, CD69 (gene 969); “inactive” in [6]; “inactive” in experiment [7]; “inactive” in experiment [8]; “inactive” in [9]. In addition, the result in experiment [10], in experiment [11] and in experiment [12] was inactive.
